Screens deposited in PubChem by National Center for Advancing Translational Sciences (NCATS).
Hits are enriched below; roughly 19% of the tested compounds scored in any of these assays.
HT1080-NT tox = qHTS for induction of synthetic lethality in tumor cells producing 2HG: qHTS for the HT-1080-NT fibrosarcoma cell line. HT-1080-NT fibrosarcoma viability, CellTiter-Glo ATP luminescence, 48 h. Potency, µM (series often up to 46.1 µM), without a hit: at the highest dose activity, negative = less viability, actives largely listed as cytotoxic. 360,000 tested, 1.6% active;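 also: NT is the 2HG producing partner of a matched IDH1 knockdown line; 0% = DMSO-treated cells and -100% = media-only wells without cells; nearly all actives have a fitted effect of over 55% in size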
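Luminescent CellTiter-Glo readout after 48 hours of compound exposure at 37 degrees C defined viability of HT-1080-NT cells. Activity was normalized to DMSO wells and cell-free media wells; concentration-response curves were fitted and assigned curve classes.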
KB-V1 cytotox = qHTS assay for MDR1-selective chemotherapeutics: Primary screen using the drug-selected MDR subline cells KB-V1; KB-V1 MDR cells viability, CellTiter-Glo, 72 h; Potency, µM (titrated, usually from 46.1 µM), most hits filed as cytotoxic; 400,000 tested, 3.4% active; AID 1347076, 2019; also: nearly all actives have a fitted effect of over 60% in size
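Cells of the MDR subline KB-V1 are plated, dosed with compound at multiple concentrations, and incubated 72 h at 37 degrees C; CellTiter-Glo is then added and luminescence read after 10 min.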
HT1080 IDH1KD tx = qHTS for induction of synthetic lethality in tumor cells producing 2HG: qHTS for the HT-1080-IDH1KD cell line; HT-1080 IDH1 knockdown viability, ATP luminescence, 48 h; Potency, µM (top dose mostly 46.1 µM), for the others: at the top dose activity, negative = toxicity, most hits filed as cytotoxic; 360,000 tested, 2% active;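 also: 0% = DMSO wells and -100% = cell-free medium wells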
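HT-1080-IDH1KD cells (IDH1 knocked down), 750/well in RPMI with 5% FBS, treated with compound 48 h at 37 degrees C. Viability by CellTiter-Glo luminescence, normalised to DMSO and no-cell wells; concentration-response curves classed.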
DT40 TDP1 CPT = qHTS for Inhibitors of human tyrosyl-DNA phosphodiesterase 1 (TDP1): qHTS in cells in presence of CPT. chicken DT40 Tdp1-/-;hTDP1 cells + 20 nM CPT, ATP luminescence, 48 h. Potency, µM (doses to about 46.2 µM), for the others: top-dose activity change, negative = growth inhibition, usual class: inhibitors. 420,000 tested, 12% active; also: nearly all actives have a fitted effect of over 55% in size
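Chicken DT40 Tdp1-/- cells complemented with human TDP1, 400 cells/well, exposed to compounds plus 20 nM camptothecin for at least 48 h at 37 C; viability read as ATP content by CellTiter-Glo luminescence.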
TDP1 cell noCPT = qHTS for Inhibitors of human tyrosyl-DNA phosphodiesterase 1 (TDP1): qHTS in cells in absence of CPT. DT40 Tdp1-/- hTDP1 cells, no CPT, ATP luminescence, 48 h. Potency, µM (top dose mostly 46.2 µM), for the others: at the top dose activity change, negative = growth inhibition, actives largely listed as inhibitors. 420,000 tested, 15% active. AID 686978, 2013; also: nearly all actives have a fitted effect of over 55% in size
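Chicken DT40 Tdp1-/- cells stably complemented with human TDP1 were seeded at 400 cells/well with DMSO in place of 20 nM camptothecin. After compound pinning, cells grew at least 48 hr at 37 °C; viability read by CellTiter-Glo luminescence.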
KB-3-1 tox = qHTS assay for MDR1-selective chemotherapeutics: Primary screen using the parental adenocarcinoma cell KB-3-1; KB-3-1 viability, CellTiter-Glo ATP luminescence, 72 h; 400,000 tested, 1.4% active; Potency, µM (highest dose often 46.1 µM), most hits filed as cytotoxic; also: nearly all actives have a fitted effect of over 60% in size
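Multi-concentration cytotoxicity screen in KB-3-1 cells grown in DMEM lacking phenol red with 10% FBS. After 72 h at 37 °C with compound, ATP-dependent luminescence was recorded.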
Starred values were filed as active, the others as inactive. Calls follow the shape of the dose curve; as a rule, active = well fitted curve in the direction sought with a large enough effect; inconclusive = small, poorly fitted or top-dose-only effect, or another doubt; inactive = no such curve, though single readings can be large; an effect the other way counts as inactive or inconclusive. Unless noted, % is scaled to controls: 0 for no effect and ±100 for the full control effect; potency is read from the fitted curve at half-maximal effect.

Results for CS(=O)(=O)c1cccc(-c2nnc(NC(=O)c3ccc(S(=O)(=O)N4CCCC4)cc3)o2)c1 ?
HT1080-NT tox: 5.0%; KB-V1 cytotox: inactive; HT1080 IDH1KD tx: 1.2%; DT40 TDP1 CPT: -1.4%; TDP1 cell noCPT: 3.0%; KB-3-1 tox: inactive

How did CCn1c(-c2ccc(C)cc2)n[nH]c1=S do in these assays?
HT1080-NT tox: -1.9%; KB-V1 cytotox: 18.4µM*; HT1080 IDH1KD tx: -1.0%; DT40 TDP1 CPT: 20.6µM*; TDP1 cell noCPT: inconclusive; KB-3-1 tox: inconclusive

Results for Cc1cccn2c(=O)c(/C=C(\C#N)C(=O)NC3CCS(=O)(=O)C3)c(N3CCC(C(N)=O)CC3)nc12 (configuration not stated) ?
HT1080-NT tox: 6.6%; KB-V1 cytotox: inactive; HT1080 IDH1KD tx: 12.5%; DT40 TDP1 CPT: 2.7%; TDP1 cell noCPT: -4.6%; KB-3-1 tox: inactive

How did COCCCN1C(=O)C(=O)/C(=C(/O)c2ccc(S(=O)(=O)N3CCOCC3)cc2)C1c1ccc(C)cc1 (configuration not stated) do in these assays?
HT1080-NT tox: -0.5%; HT1080 IDH1KD tx: -0.3%; DT40 TDP1 CPT: 0.7%; TDP1 cell noCPT: -2.6%

How did C=C1C(=O)OC2C=C(CO)C3OC3C3OC3(C)CC(OC(=O)/C(=C/C)COC(C)=O)C12 (configuration not stated) do in these assays?
HT1080-NT tox: -24.1%; KB-V1 cytotox: inactive; HT1080 IDH1KD tx: 5.17µM*; DT40 TDP1 CPT: 1.3µM*; TDP1 cell noCPT: 1.84µM*; KB-3-1 tox: inconclusive

Results for O=C(NCc1ccccc1Cl)c1ccc(Cn2c(=O)c3cccn3c3cccnc32)cc1 ?
DT40 TDP1 CPT: -1.7%; TDP1 cell noCPT: -12.4%

What do the screens show for `COc1cc(/C=N/NC(=O)c2cncc(Br)c2)cc([N+](=O)[O-])c1O`?
HT1080-NT tox: 16.4µM*; KB-V1 cytotox: inconclusive; HT1080 IDH1KD tx: -4.0%; DT40 TDP1 CPT: inconclusive; TDP1 cell noCPT: inconclusive; KB-3-1 tox: inconclusive

What do the screens show for `Oc1c(Cl)cc(Cl)cc1/C=N/c1nccs1`?
HT1080-NT tox: -10.6%; KB-V1 cytotox: inactive; HT1080 IDH1KD tx: -15.2%; DT40 TDP1 CPT: 25.9µM*; TDP1 cell noCPT: inconclusive; KB-3-1 tox: inactive

What do the screens show for `CCN(CC(=O)N1CCOCC1)S(=O)(=O)c1ccc(F)cc1`?
HT1080-NT tox: 5.9%; KB-V1 cytotox: inactive; HT1080 IDH1KD tx: 8.4%; DT40 TDP1 CPT: 5.7%; TDP1 cell noCPT: -0.6%; KB-3-1 tox: inactive

How did O=c1[nH]nc(Cc2ccc(-c3cccc(Cl)c3)o2)c2ccccc12 do in these assays?
HT1080-NT tox: inconclusive; KB-V1 cytotox: inactive; HT1080 IDH1KD tx: inconclusive; DT40 TDP1 CPT: 16.4µM*; TDP1 cell noCPT: inconclusive; KB-3-1 tox: inactive

How did O=C(CN1CCC(NC(=O)c2ccc(F)cc2)CC1)NCc1ccccc1F do in these assays?
HT1080-NT tox: 2.6%; KB-V1 cytotox: 11.6µM*; HT1080 IDH1KD tx: 9.6%; DT40 TDP1 CPT: -3.5%; TDP1 cell noCPT: 16.3%; KB-3-1 tox: inactive

How did CCN(CC)CCNC(=O)c1ccc(NC(=O)c2ccc(COc3ccccc3)cc2)cc1 do in these assays?
HT1080-NT tox: -10.0%; KB-V1 cytotox: inactive; HT1080 IDH1KD tx: inconclusive; DT40 TDP1 CPT: 23.1µM*; TDP1 cell noCPT: -4.7%; KB-3-1 tox: inconclusive

What do the screens show for `COc1ccccc1CNc1ncnc2c1nnn2C`?
DT40 TDP1 CPT: 14.8%; TDP1 cell noCPT: -3.1%

What do the screens show for `CCOc1ccc(NS(=O)(=O)c2ccc(C(=O)NCCN3CCOCC3)cc2)cc1`?
HT1080-NT tox: -3.1%; KB-V1 cytotox: inactive; HT1080 IDH1KD tx: -9.9%; DT40 TDP1 CPT: -14.1%; TDP1 cell noCPT: -7.2%; KB-3-1 tox: inactive

How did CCCC(=O)NC(c1ccccc1Cl)c1ccc2cccnc2c1O (configuration not stated) do in these assays?
HT1080-NT tox: inconclusive; KB-V1 cytotox: inconclusive; HT1080 IDH1KD tx: inconclusive; DT40 TDP1 CPT: 3.26µM*; TDP1 cell noCPT: 5.17µM*; KB-3-1 tox: inconclusive

Results for CCOC(=O)c1cc(NC(=O)C2C3CCC(O3)C2C(=O)O)cc(C(=O)OCC)c1 (configuration not stated) ?
HT1080-NT tox: -5.3%; KB-V1 cytotox: 23.1µM*; HT1080 IDH1KD tx: inconclusive; DT40 TDP1 CPT: -18.8%; TDP1 cell noCPT: 3.9%; KB-3-1 tox: inactive

What do the screens show for `O=C(N/N=C/c1ccc(OC2CSC2)cc1)c1ccc(CN2CCOCC2)cc1`?
HT1080-NT tox: inconclusive; KB-V1 cytotox: inconclusive; HT1080 IDH1KD tx: inconclusive; DT40 TDP1 CPT: -11.2%; TDP1 cell noCPT: inconclusive; KB-3-1 tox: inconclusive

What do the screens show for `Cc1ccc(-n2nc3c(N4CCC(C(=O)NCCc5cccs5)CC4)nnc(C)c3c2C)cc1`?
HT1080-NT tox: inconclusive; KB-V1 cytotox: inactive; HT1080 IDH1KD tx: 16.4µM*; DT40 TDP1 CPT: 25.9µM*; TDP1 cell noCPT: 29.1µM*; KB-3-1 tox: inactive

What do the screens show for `Cc1ccccc1NC(=O)C(Cl)=C(Cl)Cl`?
HT1080-NT tox: inconclusive; KB-V1 cytotox: inconclusive; HT1080 IDH1KD tx: inconclusive; DT40 TDP1 CPT: 20.6µM*; TDP1 cell noCPT: 23.1µM*; KB-3-1 tox: inconclusive

What do the screens show for `Cc1c(C)n(Cc2ccccc2)c2ccc(C(=O)N3CCN(c4ccc(F)cc4)CC3)cc12`?
KB-V1 cytotox: inactive; DT40 TDP1 CPT: inconclusive; TDP1 cell noCPT: 16.4µM*; KB-3-1 tox: inactive

How did O=C(COC(=O)c1ccccc1OCc1cccc(Br)c1)Nc1ccc(Br)cc1 do in these assays?
KB-V1 cytotox: inactive; DT40 TDP1 CPT: inconclusive; TDP1 cell noCPT: inconclusive; KB-3-1 tox: inconclusive

Results for Cc1ccc(C)c(NC(=O)Cn2ncc3c(C)n(Cc4ccc(F)cc4)c(C)c3c2=O)c1 ?
KB-V1 cytotox: inactive; DT40 TDP1 CPT: inconclusive; TDP1 cell noCPT: inconclusive; KB-3-1 tox: inactive

Results for Cc1ccccc1OCc1nc2ccccc2c(=O)n1/N=C/c1ccco1 ?
HT1080-NT tox: 2.8%; KB-V1 cytotox: inactive; HT1080 IDH1KD tx: -7.7%; DT40 TDP1 CPT: inconclusive; TDP1 cell noCPT: inconclusive; KB-3-1 tox: inactive
